Screening data as filed in PubChem.
Shown are actives, neighbours in structure and some others; about 8% of the full set was active somewhere.
HT1080-NT tox = kills 2HG-producing HT-1080-NT fibrosarcoma cells | HT-1080-NT fibrosarcoma viability, CellTiter-Glo ATP luminescence, 48 h | Potency, µM (series often up to 46.1 µM), inactives show top-dose activity, negative = less viability, usual class: cytotoxic | 360,000 compounds, 1.6% hits | AID 686970;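 further: NT is the 2HG producing partner of a matched IDH1 knockdown line; 0% = DMSO-treated cells and -100% = media-only wells without cells; nearly all actives have a fitted effect of over 55% in size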
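A 48-hour cytotoxicity screen used HT-1080-NT cells plated 2 hours before compound delivery. ATP-based CellTiter-Glo luminescence measured viability, normalized to DMSO and no-cell controls.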
SW480 rereplic = inducers of DNA re-replication in SW480 colon cancer cells; SW480 DNA re-replication, Hoechst DNA content imaging, 48 h; Potency, µM (highest dose often 46.1 µM), without a hit: at the highest dose re-replication activation, most hits filed as activators; 340,000 compounds, 1.8% hits; AID 624297; further: % of control where 0% means no effect; nearly all actives have a fitted effect of over 55% in size
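DNA re-replication was detected as more nuclei of elevated Hoechst intensity after 48 hr exposure to compound (23 nL pinned per well of 250 cells).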
KB-3-1 tox = KB-3-1 parental cell cytotoxicity | KB-3-1 viability, CellTiter-Glo ATP luminescence, 72 h | Potency, µM (top dose mostly 46.1 µM), most hits filed as cytotoxic | 400,000 compounds, 1.4% hits; further: on the % scale 0 is the no-effect control and ±100 the full control effect; nearly all actives have a fitted effect of over 60% in size
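Here the drug-naive KB-3-1 line serves as comparator for MDR sub-line selectivity; cells received compound titrations, 72 h at 37 °C, then CellTiter-Glo readout.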
HT1080 IDH1KD tx = toxicity to HT-1080 IDH1 knockdown cells (counter line); HT-1080 IDH1 knockdown viability, ATP luminescence, 48 h; Potency, µM (titrated, usually from 46.1 µM), for inactives: at the top dose activity, negative = toxicity, usual class: cytotoxic; 360,000 compounds, 2% hits; AID 686971;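 further: 0% = DMSO wells and -100% = cell-free medium wells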
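In this qHTS, HT-1080 cells depleted of IDH1 are exposed for 48 h at 37 °C to compound titrations. Toxicity is scored from CellTiter-Glo luminescence, with DMSO as full viability and medium alone as none.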
MCF10A rerep = DNA re-replication induction in MCF 10a cells; Potency, µM (series often up to 46.1 µM), without a hit: top-dose activity, positive = re-replication, actives largely listed as activators; 350,000 compounds, 2.9% hits; AID 624296; MCF 10A DNA re-replication, Hoechst nuclear intensity, 48 h; further: % of control where 0% means no effect; nearly all actives have a fitted effect of over 50% in size
KB-V1 MDR tox = kills drug-selected multidrug resistant KB-V1 cells | 400,000 compounds, 3.4% hits | Potency, µM (series often up to 46.1 µM), most hits filed as cytotoxic | KB-V1 MDR cells viability, CellTiter-Glo, 72 h | AID 1347076; further: on the % scale 0 is the no-effect control and ±100 the full control effect; nearly all actives have a fitted effect of over 60% in size
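KB-V1 cells (P-gp-expressing MDR subline of KB-3-1) in phenol-red-free DMEM with 10% FBS were exposed to library compounds over a concentration series for 72 h at 37 degrees C. Viability read by CellTiter-Glo luminescence; concentration-effect curves fitted after normalization.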
* hit, by the source's call. The call rests on the fitted dose curve; in most records, active means well fitted curve in the direction sought with a large enough effect; inconclusive means small, poorly fitted or top-dose-only effect, or another doubt; inactive means no such curve, though single readings can be large; an effect the other way counts as inactive or inconclusive. Potency means the concentration at half of the fitted maximal effect.

Results for CN(Cc1cnn(Cc2ccccc2)c1)C(=O)c1cccc(S(=O)(=O)N2CCOCC2)c1 ?
HT1080-NT tox: inconclusive; SW480 rereplic: 18µM*; KB-3-1 tox: 15µM*; HT1080 IDH1KD tx: inconclusive; MCF10A rerep: inconclusive; KB-V1 MDR tox: inactive

How did CCOc1ccc2nc(N(CCCN(C)C)C(=O)c3ccc4c(c3)CCCC4)sc2c1 do in these assays?
HT1080-NT tox: 18µM*; SW480 rereplic: inconclusive; KB-3-1 tox: 21µM*; HT1080 IDH1KD tx: inconclusive; MCF10A rerep: inconclusive; KB-V1 MDR tox: inactive

What do the screens show for `CCOC(=O)c1c(-c2ccccc2)csc1NC(=O)CSc1nc(N)cc(N)n1`?
HT1080-NT tox: 6%; SW480 rereplic: -20%; KB-3-1 tox: 6.5µM*; HT1080 IDH1KD tx: -20%; MCF10A rerep: inconclusive; KB-V1 MDR tox: 3.3µM*

Results for Cn1c(=O)c2c(SCC(=O)Nc3ccc(F)cc3F)nc(C3CCCC3)nc2n(C)c1=O ?
KB-3-1 tox: inactive; KB-V1 MDR tox: inactive

Results for CNc1oc(-c2ccc(C)cc2)nc1P(=O)(c1ccccc1)c1ccccc1 ?
HT1080-NT tox: inconclusive; SW480 rereplic: 6%; KB-3-1 tox: inactive; HT1080 IDH1KD tx: inconclusive; MCF10A rerep: 18µM*; KB-V1 MDR tox: inactive

Results for CCCCOc1ccc(OCCNC(=O)c2ccco2)cc1 ?
HT1080-NT tox: 1%; SW480 rereplic: 0%; KB-3-1 tox: inconclusive; HT1080 IDH1KD tx: inconclusive; MCF10A rerep: inconclusive; KB-V1 MDR tox: inconclusive

How did COc1ccc(CNc2nc3ccccc3n2CCN2CCCCC2)c(OC)c1 do in these assays?
HT1080-NT tox: -13%; SW480 rereplic: 0%; KB-3-1 tox: inactive; HT1080 IDH1KD tx: -25%; MCF10A rerep: 19%; KB-V1 MDR tox: 18µM*

What do the screens show for `O=C(NC(=S)Nc1ccc(N2CCCCC2)c(Cl)c1)c1ccc2c(c1)OCCO2`?
HT1080-NT tox: 12µM*; SW480 rereplic: inconclusive; KB-3-1 tox: 1.2µM*; HT1080 IDH1KD tx: 18µM*; MCF10A rerep: 9.2µM*; KB-V1 MDR tox: inconclusive

Results for CCCN(CCC)C(=O)Cn1c(=O)n(-c2ccc(Cl)cc2)c(=O)c2c3c(sc21)CCCC3 ?
KB-3-1 tox: inactive; KB-V1 MDR tox: inactive

Results for CCOC(=O)c1ccccc1NC(=O)c1c2c(nc3ccccc13)C(=O)N(C1CCCCC1)C2 ?
KB-3-1 tox: inactive; KB-V1 MDR tox: inactive

How did COc1ccc(-c2nnc(-c3cccs3)o2)cc1OC do in these assays?
HT1080-NT tox: -2%; SW480 rereplic: -11%; KB-3-1 tox: inactive; HT1080 IDH1KD tx: -22%; MCF10A rerep: -3%; KB-V1 MDR tox: 6.5µM*

What do the screens show for `Cn1cc(CN2CCC(C(=O)Nc3cccc(-c4cccc(F)c4)c3)CC2)cn1`?
HT1080-NT tox: 21µM*; SW480 rereplic: inconclusive; KB-3-1 tox: inactive; HT1080 IDH1KD tx: 23µM*; MCF10A rerep: inconclusive; KB-V1 MDR tox: inactive

What do the screens show for `CC(=O)Oc1ccc(-c2ccc(C(=O)Nc3cccc(S(=O)(=O)N4CCOCC4)c3)cc2)cc1`?
HT1080-NT tox: inconclusive; SW480 rereplic: -1%; KB-3-1 tox: inconclusive; HT1080 IDH1KD tx: 10µM*; MCF10A rerep: -6%; KB-V1 MDR tox: inconclusive

How did Cc1noc(-c2ccc(-c3noc(-c4cccc(F)c4)n3)cc2)n1 do in these assays?
KB-3-1 tox: inactive; KB-V1 MDR tox: inactive

What do the screens show for `O=C(Nc1nc2c(F)cccc2s1)C1CC1`?
HT1080-NT tox: 13%; SW480 rereplic: -12%; KB-3-1 tox: inactive; HT1080 IDH1KD tx: -1%; MCF10A rerep: 2%; KB-V1 MDR tox: inactive

How did COc1ccc(NC(=O)CCc2ccccc2)cc1NC(=O)c1ccco1 do in these assays?
HT1080-NT tox: -26%; SW480 rereplic: 0%; KB-3-1 tox: inactive; HT1080 IDH1KD tx: -11%; MCF10A rerep: 0%; KB-V1 MDR tox: 7.3µM*

Results for Cc1ccc2oc(=O)c3cnn(CC(=O)N(C)c4ccc(F)cc4)c3c2c1 ?
KB-3-1 tox: inactive; KB-V1 MDR tox: inactive

What do the screens show for `O=C(CCNS(=O)(=O)c1ccccc1F)N1CCN(S(=O)(=O)c2cccc(F)c2)CC1`?
HT1080-NT tox: -2%; SW480 rereplic: 1%; KB-3-1 tox: inactive; HT1080 IDH1KD tx: -7%; MCF10A rerep: 5%; KB-V1 MDR tox: inactive

How did Cc1oc(-c2cccc(Cl)c2)nc1CN1CCCC(C(=O)N2CCN(c3ccc(F)cc3)CC2)C1 (stereo not given) do in these assays?
KB-3-1 tox: inactive; KB-V1 MDR tox: inactive

What do the screens show for `O=C(N/N=C/c1cc(Br)c(O)c(Br)c1)c1cc2c(ccc3ccccc32)o1`?
HT1080-NT tox: -26%; SW480 rereplic: inconclusive; KB-3-1 tox: inactive; HT1080 IDH1KD tx: inconclusive; MCF10A rerep: 8.2µM*; KB-V1 MDR tox: inconclusive

Results for CC(C(=O)Nc1ccccc1)c1ccc(-c2ccccc2)c(F)c1 (stereo not given) ?
HT1080-NT tox: inconclusive; SW480 rereplic: 5%; KB-3-1 tox: inconclusive; HT1080 IDH1KD tx: 21µM*; MCF10A rerep: 2%; KB-V1 MDR tox: inactive

What do the screens show for `Cc1cc(-c2ccccc2)nc(SCC(=O)c2cccc([N+](=O)[O-])c2)n1`?
HT1080-NT tox: inconclusive; SW480 rereplic: 16µM*; KB-3-1 tox: inactive; HT1080 IDH1KD tx: inconclusive; MCF10A rerep: inconclusive; KB-V1 MDR tox: inconclusive

Results for COc1cccc(/C(N)=N/OC(=O)Cc2ccccc2[N+](=O)[O-])c1 ?
HT1080-NT tox: 7%; SW480 rereplic: -1%; KB-3-1 tox: inactive; HT1080 IDH1KD tx: 0%; MCF10A rerep: -3%; KB-V1 MDR tox: inactive

Results for O=S(=O)(c1ccc2ncccc2c1)N1CCN(c2nc(-c3cccs3)nc3ccccc23)CC1 ?
HT1080-NT tox: 3%; HT1080 IDH1KD tx: 7%

How did C/C(=N\OCC(=O)NCC(F)(F)F)c1cc2ccccc2o1 do in these assays?
HT1080-NT tox: 21%; SW480 rereplic: 10%; KB-3-1 tox: inactive; HT1080 IDH1KD tx: 14%; MCF10A rerep: -86%; KB-V1 MDR tox: inactive

How did CCS(=O)(=O)c1ncc(Cl)c(C(=O)Nc2ccccc2)n1 do in these assays?
KB-3-1 tox: inconclusive; KB-V1 MDR tox: inactive
